For 29 molecules, Z-AUC results are on record in PubChem BioAssay (NCATS).

SMILES strings stand for the structures. Several values for one entry are separate records, joined by “and”; a condition that tells them apart may be missing. Equal entries are not always repeated. Activity calls are given as the source filed them. The call rests on the fitted dose curve. Where a SMILES comes first, the peptide text is derived from it.

The assay in a line: qHTS drug screen for cell cycle checkpoint inhibitors in PARPi-resistant BRCA-mutant ovarian cancer cell lines. (AID 1963452). The following applies: PEO1/OlaR viability, CellTiter-Glo luminescence, 96 h; active compounds read low. In short, it runs like this:
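PEO1, PEO4 and PEO1/OlaR ovarian cancer cells, 600 per well, exposed 96 h at 37C to a dilution series. Viability read by CellTiter-Glo luminescence, normalized to DMSO and empty wells; activity summarized as Z-AUC.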
Take `COc1ccc([C@@H](O)[C@@H](C)Oc2ccc([C@H]3O[C@H](c4ccc(O[C@H](C)[C@H](O)c5ccc(OC)c(OC)c5)c(OC)c4)[C@H](C)[C@H]3C)cc2OC)cc1OC`: the Z-AUC is -1.98 (inactive). For the molecule `CN1CCN(C(=O)[C@H]2[C@@H](C(=O)O)[C@H]3CC[C@@H]2O3)CC1`, the Z-AUC is 0.39 (inactive). For `CN1C(=O)[C@@H](NC(=O)c2cc(Cc3ccccc3)on2)COc2ccccc21`, the Z-AUC is 0.979 (inactive). The result for `CN(C)CCOc1ccc(-c2nc(-c3ccc4c(c3)CC/C4=N\O)c(-c3ccncc3)[nH]2)cc1` reads -0.892 (inactive). Turning to `CC(=O)N[C@H]1[C@H](O[C@@H]2c3ccc(c(Cl)c3)Oc3cc4cc(c3O[C@@H]3O[C@H](CO)[C@@H](O)[C@H](O)[C@H]3NC(=O)CCCCCCCC(C)C)Oc3ccc(cc3Cl)C[C@H]3NC(=O)[C@H](N)c5ccc(O)c(c5)Oc5cc(O)cc(c5)[C@H](NC3=O)C(=O)N[C@H]4C(=O)N[C@H]3C(=O)N[C@@H]2C(=O)N[C@@H](C(=O)O)c2cc(O)cc(O[C@H]4O[C@H](CO)[C@@H](O)[C@H](O)[C@@H]4O)c2-c2cc3ccc2O)O[C@H](CO)[C@@H](O)[C@@H]1O`, the Z-AUC was 0.721 (inactive). With `Cc1cc(C)cc(Oc2ccc(CNC(=O)[C@H](C)N)cc2C)c1`, the Z-AUC was 1.6 (inactive). The result for `CCn1c(=O)c2c(nc(/C=C/c3ccc(OC)c(OC)c3)n2C)n(CC)c1=O` reads 0.577 (inactive). The result for `N=C(N)c1ccc2nc(-c3cc(CC(=O)N[C@@H](CC(=O)O)C(=O)O)cc(-c4cc(S(N)(=O)=O)ccc4O)c3O)[nH]c2c1` reads -0.76 (inactive); that for `O=C(/C=C/N1C[C@H]2C[C@@H]1CN2c1ccccn1)c1ccccc1O`, 1.02 (inactive). The result for `O=C(Nc1ccccc1)Nc1ccc(-c2ccc(C(=O)[C@@H]3CCC[C@H]3C(=O)O)cc2)cc1` reads 1.01 (inactive). As to `Cc1ncsc1-c1ccc([C@H](C)NC(=O)[C@@H]2C[C@@H](O)CN2C(=O)[C@@H](NC(=O)COCCCOCCNC(=O)C[C@@H]2N=C(c3ccc(Cl)cc3)c3c(sc(C)c3C)-n3c(C)nnc32)C(C)(C)C)cc1`, the Z-AUC is -2.25 (inactive).

In the case of `O=C(O)C[C@H]1CCc2c1[nH]c1ccc(OCc3ccc(C4CCCC4)c(C(F)(F)F)c3)cc21`, the Z-AUC was 1.56 (inactive). For the molecule `C=C1C[C@H]2C=Nc3cc(OCCCOc4cc5c(cc4OC)C(=O)N4CC(=C)C[C@H]4C=N5)c(OC)cc3C(=O)N2C1`, the Z-AUC is 1.4 (inactive). Turning to `COc1cc(N2CCN(C)CC2)ccc1Nc1ncc2c(n1)N(C)c1ccccc1C(=O)N2C`, the Z-AUC is -0.347 (inactive). In the case of `CC(C)(O)CNc1ncc(-c2ccnc(Nc3ccncc3)n2)c(CC2CC2)n1`, the Z-AUC is -0.109 (inactive). Take `O=c1[nH]nc2c3c(cccc13)NC(CN1Cc3ccccc3C1)=N2`: the Z-AUC is -0.263 (inactive). The result for `Cc1cnc(NC(=O)c2cc(Oc3cnc(C(=O)N(C)C)nc3)c3cc(C)oc3c2)cn1` reads -1.14 (inactive); that for `N[C@@H](CCC(=O)O)C(=O)N[C@@H](Cc1c[nH]c2ccccc12)C(=O)O` (H-Glu-Trp-OH), 1.08 (inactive). The result for `C=C1/C(=C\C=C2/CCC[C@]3(C)[C@@H]([C@H](C)CCCC(C)(C)O)CC[C@@H]23)C[C@@H](O)C[C@@H]1O` reads 0.612 (inactive) and 1.13 (inactive). The result for `CCn1c(=O)c(-c2ccc(-c3cncc(C)n3)cc2Cl)cc2cnc(NCCC3CCN(C)CC3)nc21` reads 1.53 (inactive).

On to `Cc1c(C(=O)Nc2ccc(Oc3ccnc4[nH]cc(-c5ccccc5)c34)c(F)c2)c(=O)n(-c2ccc(F)cc2)n1C`, for which the Z-AUC was 0.886 (inactive). As to `CN1C[C@@H]2c3ccccc3Oc3ccc(Cl)cc3[C@H]2C1`, the Z-AUC is 1.28 (inactive). In the case of `Cc1ccc(NC(=O)[C@H]2CCCN(C(=O)c3c(C)cccc3F)[C@H]2c2ccc(NC3CCCC3)cc2)cc1C(F)(F)F` it was -0.612 (inactive); in that of `CCCc1cc(C(=O)N[C@H](Cc2ccc(-c3cccc(OC(F)(F)F)c3)nc2)C(=O)N[C@@H]2CCNC2)sc1C`, -0.805 (inactive).

Consider `NC(=O)c1cnc2[nH]ccc2c1NC1C2CC3C[C@H]1CC(O)(C3)C2` (some centres undefined), for which the Z-AUC was 0.584 (inactive). As for `CCOc1cc(/C=C2/C(=O)N(c3ccccc3)N=C2C)cc(Cl)c1OCC(=O)OC`, the Z-AUC was 1.36 (inactive).

For `CCC1CCCCN1C(=O)n1ncc(C(O)(c2ccccc2)c2ccccc2)n1` (centres undefined), the Z-AUC was 0.1 (inactive). In the case of `NS(=O)(=O)c1ccc(S(=O)(=O)Nc2cccc3c(Cl)c[nH]c23)cc1` it was -0.956 (inactive); in that of `O=C(C[C@@H]1C/C=C\CCC(=O)O[C@H](c2ccccc2)CNC1=O)NCc1ccc(Cl)cc1`, -0.618 (inactive).
